{"source": "the supplement of paper PMC11417369", "note": "± gives the standard deviation of the averaged measurements. The full ranking holds about 25,000 sequences; the median of “ln(normalized median fluorescence intensity)” is about 7.9, and the highest 2% start at about 11. This excerpt belongs to a sample that is enriched for the highest values."}
{"system": "PfAP2-I AP2 domain 3 (GST-tagged)", "assay": "gcPBM binding intensity (ln(normalized median fluorescence intensity)); higher = stronger DNA binding", "outline": "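Probes on an Agilent 4 × 180k array were primer-extended, double-stranded and 36 bp long, taken from intergenic genomic regions, with negative controls added. GST-tagged P. falciparum DNA-binding domains from E. coli, about 25 μg on average, were applied to the array for 1 h in 1× PBS containing 1% milk, 0.2 mg/ml BSA, 0.5% salmon testes DNA and 0.03% Triton X-100. Binding intensity, obtained after Alexa488 anti-GST antibody detection and a 488 nm scan, is the highest Masliner-normalised natural-log median intensity across replicate spots of either probe orientation.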"}
{"sequence": "ATATTATATTTCTTTTGTACATATTATATAATATAT [XGTACX_site7198]", "gcPBM binding intensity (ln)": "8.1 ± 0.56"}
{"sequence": "ATAAATCCATGGGTAGTGCGCATTTTTTTTTTTTTT [GTGCAC_site9732]", "gcPBM binding intensity (ln)": "9.09 ± 0.41"}
{"sequence": "AGACAAAATGTTTGAAGTACTTTTTATCAAATTAAA [XGTACX_site8885]", "gcPBM binding intensity (ln)": "7.66 ± 0.2"}
{"sequence": "TTTTTTATTTTGTGCACACACATAAAAATATAAATA [CACACA_site6497]", "gcPBM binding intensity (ln)": "11.01 ± 0.042"}
{"sequence": "TAAATAATTTATAAGTGTACTATTATTGCACGAATA [XGTACX_site7715]", "gcPBM binding intensity (ln)": "11.1 ± 0.57"}
{"sequence": "TAATATACATATATATGTACATATATATATATATAT [XGTACX_site2684]", "gcPBM binding intensity (ln)": "9.09 ± 0.47"}
{"sequence": "TTTTCTTTTTTTTTTGTGCACATAATATATAATTAT", "gcPBM binding intensity (ln)": "10.8 ± 0.14"}
{"sequence": "TATATATTATATATATGTACATATTGTTGTGTATAT [XGTACX_site767]", "gcPBM binding intensity (ln)": "7.92 ± 0.43"}
{"sequence": "ATAAATTTTTAAACAGCACACATAAATATAATATAT [CACACA_site8691]", "gcPBM binding intensity (ln)": "8.28 ± 0.4"}
{"sequence": "AATAGTAAAAATCACTGTACGTTTATTTTTAAAATG [XGTACX_site1035]", "gcPBM binding intensity (ln)": "7.79 ± 0.28"}
{"sequence": "ACTACATAATACTATTCACACATTTTTTTTTTTTTT [CACACA_site5794]", "gcPBM binding intensity (ln)": "7.83 ± 0.58"}
{"sequence": "AATTAACCCTAATTTTGTACATATTCCTTTTCTCAT [XGTACX_site46]", "gcPBM binding intensity (ln)": "7.92 ± 1"}
{"sequence": "AAGGCATGACTATCTGCACACATAAAAATAAGAAAT [CACACA_site8180]", "gcPBM binding intensity (ln)": "8.62 ± 0.39"}
{"sequence": "ATATGATCATAAAACACACACACAAAAAAAAAAAAA [CACACA_site1806]", "gcPBM binding intensity (ln)": "7.95 ± 0.75"}
{"sequence": "ACATATCGGGTGCATTAACACACATTTATTTGAATA [CACACA_site8736]", "gcPBM binding intensity (ln)": "11.8 ± 0.52"}
{"sequence": "TAGTGATATAATTATGTGCACTTAATACAGGTCGAT", "gcPBM binding intensity (ln)": "10.9 ± 0.3"}
{"sequence": "AAAAATAGGAACCAATATCCAACGTGACTTTATAAT [CACACA_negctrl_site1011]", "gcPBM binding intensity (ln)": "7.68 ± 0.81"}
{"sequence": "CTATATTTCGTTGGACGTACAAATGTGATAATTAGG [XGTACX_site3232]", "gcPBM binding intensity (ln)": "8.06 ± 0.46"}
{"sequence": "TAAATATATAAACACACACACATTAATACAGATATT [CACACA_site5851]", "gcPBM binding intensity (ln)": "7.72 ± 0.54"}
{"sequence": "TATATATATAAATACACACACACCGTCCGTGTTAAA [CACACA_site5623]", "gcPBM binding intensity (ln)": "8.54 ± 0.53"}
{"sequence": "AATATATTTTTTTTTTGTACATATTGTAAAATAATA [XGTACX_site6805]", "gcPBM binding intensity (ln)": "7.83 ± 0.22"}
{"sequence": "TTATTAAAAATGGTATGTACGCACATAATATATATA [XGTACX_site3230]", "gcPBM binding intensity (ln)": "8.56 ± 0.51"}
{"sequence": "TCTAATTTAAAATACACACACATATCTATAATATAT [CACACA_site7029]", "gcPBM binding intensity (ln)": "7.63 ± 0.28"}
{"sequence": "TATATATATATATATGTGCACATTTATTGCCTTTGC", "gcPBM binding intensity (ln)": 9.76}
{"sequence": "ATATATAACGTGCACACACACATTTACGTATGAATA [CACACA_site6948]", "gcPBM binding intensity (ln)": "10.975 ± 0.007"}
{"sequence": "TTAATATATTATCTGGTGCATAAACACGTTATACCT", "gcPBM binding intensity (ln)": "11.3 ± 0.64"}
{"sequence": "AAGGTAGAAATATGTTGTACGGTTTGGAGGAAGCAA [XGTACX_site1105]", "gcPBM binding intensity (ln)": "8.12 ± 0.49"}
{"sequence": "ATATATCCAATATATATATATATATATATATATATA [CACACA_negctrl_site160]", "gcPBM binding intensity (ln)": "9.2 ± 0.67"}
{"sequence": "TTTCTTCGAAATAGAACACTTGTGCAAAATAAGCAA [XGTACX_negctrl_site361]", "gcPBM binding intensity (ln)": "9.9 ± 0.23"}
{"sequence": "AGATTATATAAAAAAGTGCATATTTTCATTTTTTTT [GTGCAC_site9448]", "gcPBM binding intensity (ln)": "9.07 ± 0.13"}
{"sequence": "ATATCTTATAATACGGTGCACTTGACATGAACAACT [GTGCAC_site9987]", "gcPBM binding intensity (ln)": "10.7 ± 0.3"}
{"sequence": "GTAATATTAATATAATGTACAAAATGAAACATATAT [XGTACX_site6219]", "gcPBM binding intensity (ln)": "7.71 ± 0.57"}
{"sequence": "GCTGAAAGGATAAAGGTGCATATTTTTTAAAAAATT [GTGCAC_site9487]", "gcPBM binding intensity (ln)": "10.4 ± 0.28"}
{"sequence": "AAAATTAGATTATGCACACACACTTAAAAATAATAA [CACACA_site1975]", "gcPBM binding intensity (ln)": "9.97 ± 0.46"}
{"sequence": "AAGAGAGAGAAATATGCACACATAAGGGAAATAAAT [CACACA_site8300]", "gcPBM binding intensity (ln)": "8.895 ± 0.049"}
{"sequence": "AAAAGGGAAATAAAATAAAAAAAGAAACATATATAG [CACACA_negctrl_site455]", "gcPBM binding intensity (ln)": "7.72 ± 0.76"}
{"sequence": "CATTTTTTTTTATAAATACACACGTACGGGTGCATA [CACACA_site1569]", "gcPBM binding intensity (ln)": "8.54 ± 0.54"}
{"sequence": "TCTTTATATCATCTTTCTAAATATATATATATATAA [CACACA_negctrl_site77]", "gcPBM binding intensity (ln)": "7.84 ± 0.55"}
{"sequence": "ATTTATTAATCATATACACACATATATTTGTATTTA [CACACA_site1336]", "gcPBM binding intensity (ln)": "7.67 ± 0.49"}
{"sequence": "ATATAAATATAGTGTGCACACACATAATATATATAT [CACACA_site8713]", "gcPBM binding intensity (ln)": "9.49 ± 0.11"}
{"sequence": "ATATATATATATGCATGTACATATATTTGTTATATC [XGTACX_site3197]", "gcPBM binding intensity (ln)": "9.22 ± 0.27"}
{"sequence": "ATTCAATATTTATACACACACACTTTTAATAATTAA [CACACA_site7725]", "gcPBM binding intensity (ln)": "8.05 ± 0.55"}
{"sequence": "ATTTGATAGACACATGCACACATGCAATACTTTATT [CACACA_site5633]", "gcPBM binding intensity (ln)": "8.81 ± 0.77"}
{"sequence": "GTGTTAAATTTTTGAACATGCAAGTTTTATTATTGA [TGCATGCA_site478]", "gcPBM binding intensity (ln)": "7.58 ± 0.56"}
{"sequence": "TAATATAATATATGCACACAAATATGTATATATGTG [CACACA_site2134]", "gcPBM binding intensity (ln)": "8.895 ± 0.049"}
{"sequence": "CATATATATCGTAATGCACACATGTAATTTCATAAT [CACACA_site811]", "gcPBM binding intensity (ln)": "11 ± 0.92"}
